Drawing on ChEMBL document CHEMBL1961873, “Compounds: GSK PKIS; Assays: Nanosyn kinase panel” (2012), this text covers inhibition for 33 compounds.

By inhibition is commonly meant the change of the read-out against control, counted positive when it falls.

The target in one experiment is T1, Tyrosine-protein kinase TXK (Homo sapiens) (UniProt P42681).
T1 sequence (whole entry): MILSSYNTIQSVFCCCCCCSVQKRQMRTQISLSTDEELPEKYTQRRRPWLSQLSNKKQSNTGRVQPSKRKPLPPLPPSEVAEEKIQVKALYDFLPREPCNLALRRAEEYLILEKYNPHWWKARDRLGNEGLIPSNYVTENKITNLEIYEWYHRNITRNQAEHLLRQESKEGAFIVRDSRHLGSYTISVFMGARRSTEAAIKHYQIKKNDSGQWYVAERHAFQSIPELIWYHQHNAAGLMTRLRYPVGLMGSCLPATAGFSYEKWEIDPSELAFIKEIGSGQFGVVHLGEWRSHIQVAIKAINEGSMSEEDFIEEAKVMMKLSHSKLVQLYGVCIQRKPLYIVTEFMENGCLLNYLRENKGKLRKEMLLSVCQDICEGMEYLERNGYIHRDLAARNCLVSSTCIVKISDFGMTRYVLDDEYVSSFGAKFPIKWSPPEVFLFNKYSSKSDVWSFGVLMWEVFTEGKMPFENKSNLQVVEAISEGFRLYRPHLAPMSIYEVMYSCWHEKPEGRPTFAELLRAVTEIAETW
The following applies: at 0.1 µM.
Regarding `CS(=O)(=O)CCNCc1ccc(-c2ccc3ncnc(Nc4ccc(OCc5cccc(F)c5)c(C(F)(F)F)c4)c3c2)o1`, the inhibition is 3.11%.
In the case of `Fc1cccc(COc2ccc(Nc3ncnc4sc(-c5cccs5)cc34)cc2Cl)c1`, the inhibition came to 2.2%.
For `CC1=C(C(=O)Nc2ccc3[nH]ncc3c2)C(c2ccc3ccccc3c2)CC(=O)N1` (stereo unspecified), the inhibition is 2.76%.
In the case of `CS(=O)(=O)CCNCc1ccc(-c2ccc3ncnc(Nc4ccc(OCc5ccccc5)c(Cl)c4)c3c2)o1`, the inhibition was 1.26%.
On the same count and under the same terms, with `Cc1cc(O)cc(C)c1/C=C/c1cncc(-c2nn[nH]n2)c1` the figure was 5.73%; with `O=C1Nc2ccc(C(=O)c3ccco3)cc2C1=Cc1cc(Cl)c(O)c(Cl)c1`, 3.45%; with `COc1cc(C)c(NC(=O)CN(C)C)cc1Nc1nc(Nc2cccc(F)c2C(N)=O)c2cc[nH]c2n1`, 0.4%.
Regarding `NC(=O)c1ccc(-c2nc(-c3ccccn3)c(-c3ccc4c(c3)OCO4)[nH]2)cc1`, the inhibition worked out at 2.18%.
Take `CCn1c(-c2nonc2N)nc2cnc(Oc3cccc(NC(=O)c4ccc(OCCN5CCOCC5)cc4)c3)cc21`: the inhibition amounted to 5.3%.
Turning to `COc1cc2ncn(-c3cc(O[C@H](C)c4ccccc4Cl)c(C(N)=O)s3)c2cc1OC`, the inhibition was found to be 5.04%.
On to `Cc1ccc(C(=O)NC2CCCCC2)cc1-c1ccc(C(=O)NCC2CC2)cc1`, for which the inhibition was found to be 4.64%.
Regarding `CCn1c(-c2nonc2N)nc2c(C#CC(C)(C)O)nc(CN3CCCC3)cc21`, the inhibition was found to be 1.55%.
On to `Cc1nn(C)c2cc(N(C)c3ccnc(Nc4cccc(S(N)(=O)=O)c4)n3)ccc12`, for which the inhibition was found to be 53.5%.
For the compound `COc1cc2ncn(-c3cc(OCc4ccccc4Cl)c(C(N)=O)s3)c2cc1OC`, the inhibition was 2.99%.
Turning to `COc1ccc2cc(-c3c(-c4ccncc4)nc(-c4ccc([S+](C)[O-])cc4)n3C)ccc2c1` (stereo unspecified), the inhibition turned out to be 1.4%.
Consider `COc1ccc(-c2ccncc2)cc1C(N)=O`, for which the inhibition was found to be 4.98%.
For the compound `CCc1cccc(NC(=O)Nc2ccc(Oc3ccc4nc(NC(=O)OC)[nH]c4c3)cc2)c1`, the inhibition was 2.03%.
On to `O=C1NC(=O)C(c2ccc(Cl)cc2)=C1Nc1ccc(Cl)c(C(=O)O)c1`, for which the inhibition is -0.87%.
Regarding `CCn1c(-c2nonc2N)nc2cncc(C(=O)N3CCNCC3)c21`, the inhibition was determined as 7.08%.
As to `CN(C)c1cc2c(Nc3ccc4nc(Cc5ccccc5)[nH]c4c3)ncnc2cn1`, the inhibition worked out at 8.4%.
With `Nc1nc(-c2ccc3c(c2)C(=Cc2cc(Br)c(O)c(Br)c2)C(=O)N3)cs1`, the inhibition was -0.27%.
Take `Nc1nc(-c2ccccn2)c(-c2ccc3ncccc3n2)s1`: the inhibition came out at 2.05%.
Still for that read-out and setting: under `Nc1ncnc2occ(-c3ccc(NC(=O)Nc4cc(C(F)(F)F)cc(C(F)(F)F)c4)cc3)c12` stands 1.73%.
Consider `NS(=O)(=O)c1cccc(-c2ccc3c(NC(=O)C4CC4)n[nH]c3c2)c1`, for which the inhibition was -2.48%.
Consider `CCN1CCC(CC(=O)Nc2n[nH]c3nc(-c4cccs4)c(Br)cc23)CC1`, for which the inhibition was -1.07%.
For the compound `Cc1cccc(-c2n[nH]cc2-c2ccc3ncccc3n2)n1`, the inhibition came out at 1.27%.
As to `COC(=O)Nc1nc2cc(Oc3cccc(NC(=O)Nc4cc(C(F)(F)F)ccc4F)c3)ccc2[nH]1`, the inhibition stood at 2.14%.
With `CNC(=O)c1cncc(/C=C/c2c(Cl)cccc2Cl)c1`, the inhibition was 5.28%.
As to `Cc1nnc(-c2ccc(C)c(-c3ccc(C(=O)Nc4cccc(C#N)c4)cc3)c2)o1`, the inhibition turned out to be 3.37%.
For `CC(=O)Nc1cccc(C#Cc2cncnc2Nc2ccc(OCc3cccc(F)c3)c(Cl)c2)n1`, the inhibition came to 0.96%.
Take `O=C1NC(=O)C(c2cccc(Cl)c2)=C1Nc1ccc(O)c(Cl)c1`: the inhibition was 2.35%.
With `CC(C)=Cc1cccc2c1/C(=N/Nc1ccc(S(N)(=O)=O)cc1)C(=O)N2`, the inhibition came to 3.64%.
On to `COc1cc2ncn(-c3cc(OCc4ccccc4C(F)(F)F)c(C(N)=O)s3)c2cc1OC`, for which the inhibition is -5.47%.

Another experiment concerns the target T1, Tyrosine-protein kinase TXK (Homo sapiens). The following applies: at 1 µM.
As to `CS(=O)(=O)CCNCc1ccc(-c2ccc3ncnc(Nc4ccc(OCc5cccc(F)c5)c(C(F)(F)F)c4)c3c2)o1`, the inhibition turned out to be 3.02%.
For the compound `Fc1cccc(COc2ccc(Nc3ncnc4sc(-c5cccs5)cc34)cc2Cl)c1`, the inhibition worked out at 0.81%.
Take `CC1=C(C(=O)Nc2ccc3[nH]ncc3c2)C(c2ccc3ccccc3c2)CC(=O)N1` (stereo unspecified): the inhibition came out at 8.34%.
Consider `CS(=O)(=O)CCNCc1ccc(-c2ccc3ncnc(Nc4ccc(OCc5ccccc5)c(Cl)c4)c3c2)o1`, for which the inhibition amounted to 1.47%.
The same measure, in the same setting: with `Cc1cc(O)cc(C)c1/C=C/c1cncc(-c2nn[nH]n2)c1` the figure was 45.3%; with `O=C1Nc2ccc(C(=O)c3ccco3)cc2C1=Cc1cc(Cl)c(O)c(Cl)c1`, 11.2%; with `COc1cc(C)c(NC(=O)CN(C)C)cc1Nc1nc(Nc2cccc(F)c2C(N)=O)c2cc[nH]c2n1`, -0.74%.
`NC(=O)c1ccc(-c2nc(-c3ccccn3)c(-c3ccc4c(c3)OCO4)[nH]2)cc1`: the inhibition amounted to 3.28%.
The same measure, in the same setting: with `CCn1c(-c2nonc2N)nc2cnc(Oc3cccc(NC(=O)c4ccc(OCCN5CCOCC5)cc4)c3)cc21` the figure was 5.82%.
The same measure, in the same setting: with `COc1cc2ncn(-c3cc(O[C@H](C)c4ccccc4Cl)c(C(N)=O)s3)c2cc1OC` the figure was 15.8%.
For the compound `Cc1ccc(C(=O)NC2CCCCC2)cc1-c1ccc(C(=O)NCC2CC2)cc1`, the inhibition was found to be 5.63%.
For `CCn1c(-c2nonc2N)nc2c(C#CC(C)(C)O)nc(CN3CCCC3)cc21`, the inhibition stood at 2.08%.
As for `Cc1nn(C)c2cc(N(C)c3ccnc(Nc4cccc(S(N)(=O)=O)c4)n3)ccc12`, the inhibition worked out at 79.2%.
With `COc1cc2ncn(-c3cc(OCc4ccccc4Cl)c(C(N)=O)s3)c2cc1OC`, the inhibition was 13.2%.
Consider `COc1ccc2cc(-c3c(-c4ccncc4)nc(-c4ccc([S+](C)[O-])cc4)n3C)ccc2c1` (stereo unspecified), for which the inhibition turned out to be 4.06%.
Regarding `COc1ccc(-c2ccncc2)cc1C(N)=O`, the inhibition worked out at 5.36%.
Regarding `CCc1cccc(NC(=O)Nc2ccc(Oc3ccc4nc(NC(=O)OC)[nH]c4c3)cc2)c1`, the inhibition worked out at 5.13%.
`O=C1NC(=O)C(c2ccc(Cl)cc2)=C1Nc1ccc(Cl)c(C(=O)O)c1`: the inhibition came to 1.12%.
Same read-out and setting: with `CCn1c(-c2nonc2N)nc2cncc(C(=O)N3CCNCC3)c21` the figure was 5.49%; with `CN(C)c1cc2c(Nc3ccc4nc(Cc5ccccc5)[nH]c4c3)ncnc2cn1`, 13.7%.
Same read-out and setting: under `Nc1nc(-c2ccc3c(c2)C(=Cc2cc(Br)c(O)c(Br)c2)C(=O)N3)cs1` stands 0.27%; under `Nc1nc(-c2ccccn2)c(-c2ccc3ncccc3n2)s1`, 3.04%.
Regarding `Nc1ncnc2occ(-c3ccc(NC(=O)Nc4cc(C(F)(F)F)cc(C(F)(F)F)c4)cc3)c12`, the inhibition worked out at 4.45%.
`NS(=O)(=O)c1cccc(-c2ccc3c(NC(=O)C4CC4)n[nH]c3c2)c1`: the inhibition was -2.41%.
For `CCN1CCC(CC(=O)Nc2n[nH]c3nc(-c4cccs4)c(Br)cc23)CC1`, the inhibition was -3.55%.
In the case of `Cc1cccc(-c2n[nH]cc2-c2ccc3ncccc3n2)n1`, the inhibition was found to be 2.32%.
In the case of `COC(=O)Nc1nc2cc(Oc3cccc(NC(=O)Nc4cc(C(F)(F)F)ccc4F)c3)ccc2[nH]1`, the inhibition was 2.8%.
Regarding `CNC(=O)c1cncc(/C=C/c2c(Cl)cccc2Cl)c1`, the inhibition came out at 22.7%.
Take `Cc1nnc(-c2ccc(C)c(-c3ccc(C(=O)Nc4cccc(C#N)c4)cc3)c2)o1`: the inhibition was 4.78%.
In the case of `CC(=O)Nc1cccc(C#Cc2cncnc2Nc2ccc(OCc3cccc(F)c3)c(Cl)c2)n1`, the inhibition turned out to be 0.46%.
On to `O=C1NC(=O)C(c2cccc(Cl)c2)=C1Nc1ccc(O)c(Cl)c1`, for which the inhibition came to 3.52%.
Regarding `CC(C)=Cc1cccc2c1/C(=N/Nc1ccc(S(N)(=O)=O)cc1)C(=O)N2`, the inhibition was found to be 12.9%.
With `COc1cc2ncn(-c3cc(OCc4ccccc4C(F)(F)F)c(C(N)=O)s3)c2cc1OC`, the inhibition was found to be 2.84%.
